A value given as a limit tells only on which side of the number the result lay.

The target of this test is T1, Methionyl-tRNA synthetase, putative (Leishmania donovani (strain BPK282A1)) (UniProt E9BF75).
T1 sequence (whole entry): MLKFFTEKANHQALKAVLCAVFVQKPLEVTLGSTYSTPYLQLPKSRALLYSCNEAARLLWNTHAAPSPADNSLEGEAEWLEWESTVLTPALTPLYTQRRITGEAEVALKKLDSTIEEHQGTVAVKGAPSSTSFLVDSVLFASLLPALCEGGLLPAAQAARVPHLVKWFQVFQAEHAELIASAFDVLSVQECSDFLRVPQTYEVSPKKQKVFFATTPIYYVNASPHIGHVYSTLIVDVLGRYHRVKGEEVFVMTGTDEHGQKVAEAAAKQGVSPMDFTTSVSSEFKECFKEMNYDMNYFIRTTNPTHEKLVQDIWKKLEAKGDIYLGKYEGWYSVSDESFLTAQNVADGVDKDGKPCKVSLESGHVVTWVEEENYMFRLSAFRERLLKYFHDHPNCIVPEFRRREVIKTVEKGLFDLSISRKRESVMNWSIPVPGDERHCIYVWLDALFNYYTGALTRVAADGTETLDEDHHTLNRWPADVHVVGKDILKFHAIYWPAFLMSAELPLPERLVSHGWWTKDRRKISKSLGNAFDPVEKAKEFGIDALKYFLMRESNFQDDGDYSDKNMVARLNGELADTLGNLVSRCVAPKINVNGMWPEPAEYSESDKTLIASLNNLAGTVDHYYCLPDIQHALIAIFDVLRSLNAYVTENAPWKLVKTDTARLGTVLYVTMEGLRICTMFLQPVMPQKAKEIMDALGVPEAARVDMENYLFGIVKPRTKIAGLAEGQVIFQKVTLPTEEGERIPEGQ
The experiment in a line: Leishmania donovani Methionine tRNA synthetase (LdMetRS):v7. Dose response assay. It counts as functional. The arrangement: conc 80 nM, time 150 minutes.

In the case of `CC(CO)Nc1nc(Nc2ccc(F)c(F)c2)nc2c1cnn2C` (stereo unspecified), the PXC50 by setting is: (BOTTOM 2.552520772, HILLSLOPE 1.745088914, MAX_EFFECT 107.6446281, TOP 100.0) 4.83; (BOTTOM 8.006700064, HILLSLOPE 1.180035315, MAX_EFFECT 70.20872865, TOP 73.72941327) 5.16; (BOTTOM -2.864211308, HILLSLOPE 1.095022811, MAX_EFFECT 93.83259912, TOP 100.0) 4.9.

Turning to `Cc1cc(NCCO)nc(Nc2ccc(F)c(F)c2)n1`, the PXC50 by setting is: (BOTTOM 2.753913498, HILLSLOPE 0.759187316, MAX_EFFECT 87.41092637, TOP 100.0) 4.84; (BOTTOM 8.051339334, HILLSLOPE 0.840494555, MAX_EFFECT 84.97854077, TOP 109.6160526) 4.62; (BOTTOM -3.669323527, HILLSLOPE 0.810726137, MAX_EFFECT 81.68224299, TOP 99.92002792) 4.84.

With `Cn1ncc2c(NCCCO)nc(Nc3ccc(F)c(F)c3)nc21`, the PXC50 is 5.1 (BOTTOM 3.669470718, HILLSLOPE 1.210805745, MAX_EFFECT 80.79625293, TOP 84.65096449); 4.94 (BOTTOM -1.663315364, HILLSLOPE 0.981462858, MAX_EFFECT 92.22222222, TOP 100.0); 4.87 (BOTTOM -4.044672009, HILLSLOPE 0.90681659, MAX_EFFECT 92.93598234, TOP 107.9137749).

As to `CN(C)c1nc2c(c(N3CCc4ccccc4C3)n1)CCNC2`, the PXC50 reads like this: (BOTTOM 4.386431105, HILLSLOPE 1.427859325, MAX_EFFECT 80.85808581, TOP 100.0) 4.37; (BOTTOM 4.719660638, HILLSLOPE 1.487233723, MAX_EFFECT 73.91304348, TOP 100.0) 4.28; (BOTTOM 4.739489756, HILLSLOPE 1.201717489, MAX_EFFECT 56.63082437, TOP 100.0) 4.07.

On to `NCC1Cc2cc(-c3nccc(N4CCC(O)CC4)n3)cc(F)c2O1` (stereo unspecified), for which the PXC50 reads like this: (BOTTOM 4.57074024, HILLSLOPE 1.301030074, MAX_EFFECT 74.63768116, TOP 104.4144526) 4.29; (BOTTOM 7.212229631, HILLSLOPE 1.389029539, MAX_EFFECT 78.85304659, TOP 100.0) 4.36; (BOTTOM 8.369250909, HILLSLOPE 1.751405643, MAX_EFFECT 88.77887789, TOP 100.0) 4.37.

Compound `Cc1cnn(CC2CCCN2Cc2nc(C)c3ccccc3n2)c1` (stereo unspecified) registered a PXC50 (BOTTOM 4.743177934, HILLSLOPE 1.089829687, MAX_EFFECT 75.04332756, TOP 100.0) of 4.32; a PXC50 (BOTTOM 12.95021696, HILLSLOPE 2.00591159, MAX_EFFECT 86.80555556, TOP 100.0) of 4.37; a PXC50 (BOTTOM -2.883731045, HILLSLOPE 1.436435191, MAX_EFFECT 78.52348993, TOP 84.80947153) of 4.63.

On to `Cn1ncc2c(NCCc3nnn[nH]3)nc(Nc3ccc(F)c(F)c3)nc21`, for which the PXC50 was 5.11 (BOTTOM 6.583334695, HILLSLOPE 0.991501174, MAX_EFFECT 88.67924528, TOP 94.6320251); 5.16 (BOTTOM -5.664940327, HILLSLOPE 0.831663104, MAX_EFFECT 86.00508906, TOP 96.34066377); 5.14 (BOTTOM -7.167085921, HILLSLOPE 0.718342131, MAX_EFFECT 85.0877193, TOP 100.1570552).

As to `CC(C)Nc1nc(Nc2ccc(F)c(F)c2)nc2c1cnn2C`, the PXC50 (BOTTOM 6.912856457, HILLSLOPE 1.265127605, MAX_EFFECT 60.96491228, TOP 58.85327881) worked out at 5.32; the PXC50 (BOTTOM 8.026516696, HILLSLOPE 1.466204418, MAX_EFFECT 55.47073791, TOP 58.34935066) turned out to be 5.27; the PXC50 (BOTTOM 8.495247693, HILLSLOPE 1.610767227, MAX_EFFECT 62.64150943, TOP 64.37148882) came to 5.22.

Regarding `COCCNc1cc(-c2ccccc2CCN)c2cc[nH]c2n1`, the PXC50 is 4.2 (BOTTOM -0.0153, HILLSLOPE 1.167622452, MAX_EFFECT 63.88888889, TOP 100.0); less than 4 (MAX_EFFECT 46.30872483); less than 4 (MAX_EFFECT 46.96707106).

Turning to `Cc1cc(Nc2ccc(F)c(F)c2)nc(NCCO)n1`, the PXC50 worked out at 5.04 (BOTTOM -0.152929864, HILLSLOPE 0.883857243, MAX_EFFECT 83.3655706, TOP 93.53791092); 4.9 (BOTTOM -2.585097693, HILLSLOPE 0.96868989, MAX_EFFECT 84.50413223, TOP 95.81491094); 4.82 (BOTTOM -4.028659836, HILLSLOPE 0.891804294, MAX_EFFECT 83.70044053, TOP 100.2402145).

For the compound `Cn1ncc2c(NCCO)nc(Cl)nc21`, the PXC50 reads like this: (MAX_EFFECT 0.234192037) less than 4; (MAX_EFFECT 8.148148148) less than 4; (MAX_EFFECT -0.662251656) less than 4.

In the case of `Cc1cnn(CCNCc2c(C)nn(CCO)c2C)c1`, the PXC50 was less than 4 (MAX_EFFECT 2.721088435), less than 4 (MAX_EFFECT 5.072463768) and less than 4 (MAX_EFFECT 8.23117338).

With `Cn1ccnc1CN(CCO)C(=O)C1CCN(C(=O)C2CC2)CC1`, the PXC50 is less than 4 (MAX_EFFECT 3.401360544), less than 4 (MAX_EFFECT 4.347826087) and less than 4 (MAX_EFFECT 10.33274956).

On to `COC(=O)c1cnc(Nc2cccc(C(F)(F)F)c2)c(S(N)(=O)=O)c1`, for which the PXC50 was less than 4 (MAX_EFFECT 3.50877193), less than 4 (MAX_EFFECT 6.168224299) and less than 4 (MAX_EFFECT 6.615776081).

As to `Cn1ncc2c(NCCO)nc(NCCN3CCOCC3)nc21`, the PXC50 was less than 4 (MAX_EFFECT 4.109589041), less than 4 (MAX_EFFECT 10.0) and less than 4 (MAX_EFFECT 11.56069364).

`Cn1ncc2c(Nc3ccc(F)c(F)c3)nc(Nc3ccc(F)c(F)c3)nc21`: the PXC50 is less than 4 (MAX_EFFECT 4.405286344), less than 4 (MAX_EFFECT 13.01652893) and less than 4 (MAX_EFFECT 15.66731141).

`Cn1ncc2c(Nc3ccc(F)c(F)c3)nc(NCCO)nc21`: the PXC50 reads like this: (MAX_EFFECT 4.750593824) less than 4; (MAX_EFFECT 5.660377358) less than 4; (MAX_EFFECT 14.59227468) less than 4.

The record behind these values is ChEMBL document CHEMBL3988442, “University of Dundee, Small-Polar-MMV Screening Library” (2021).
